# Measured values: PubChem BioAssay (Tox21)
# Unmarked numbers belong to inactive results. Calls follow the shape of the dose curve; as a rule, active = well fitted activation curve with a large enough effect in the repeat runs; inconclusive = weak or mixed curves; inactive = flat fitted curve, though single readings scatter.
# Molecular target: KiSS-1 receptor (Homo sapiens) (UniProt Q969F8)
# Experiment: Human kisspeptin (KISS1R) small molecule agonists, calcium flux assay in KISS1R-HEK293 cells (AID 1920064)
# Details: KISS1R-HEK293, calcium flux fluorescence, agonist; series mostly up to 76.8 µM; activation: at the top concentration
# Excerpt: National Center for Advancing Translational Sciences [NCATS]
# Division of Preclinical Innovation [DPI]
# U.S. Environmental Protection Agency [EPA]
# National Institutes of Environmental Health Sciences [NIEHS]
# National Toxicology Program [NTP]
# U.S. Food and Drug Administration [FDA]
# Kisspeptin and its receptor KISS1R play key roles in mammalian reproduction due to their involvement in the onset of puberty and control of the hypothalamic-pituitary-gonadal axis such as regulates GnRH release from the hypothalamus. The kisspeptin/KISS1R system also plays a direct role in peripheral organs (including the ovary, testis, uterus, and placenta) and is implicated in reproductive diseases such as miscarriage and polycystic ovary syndrome (PCOS). Abnormal KISS1R activity is associated with abnormal puberty, infertility, endometriosis, and hormone-dependent tumors. The KISS1 receptor (KISS1R, also called GPR54), a G-protein-coupled receptor (GPCR), acts (through phospholipase C) to increase intracellular inositol trisphosphate and then release intracellular calcium stores. Cell-based KISS1R-HEK293 assay is using HEK293 cells that have been genetically engineered to express the human KISS1R, which activity can be measured by calcium signaling. A compound/drug can activate (agonist) KISS1R that can be monitored by levels of intracellular calcium.
# KISS1R-HEK293 cells developed by Codex Corp contain human KISS1R gene, which was stably integrated into HEK 293 cells. The compound activation can be detected by fluorescence intensity via calcium flux assay. This cell line has been used to screen the Tox21 10K compound library to identify agonists of KISS1R.
# KISS1R-Hek293 cells were dispensed at 1500 cells/4uL/well in 1536-well black wall/clear bottom plates using a multidrop dispenser. After the assay plates were incubated at a 37 C/5% CO2 incubator for 18 hours, 4 microL of Calcium Dye Solution was added to each well. The plates were incubated at 37 C for 1 hour. And then 23 nL of compounds dissolved in DMSO, positive controls, or DMSO only was transferred to the assay plate by a pin tool station. The fluorescence intensity in the plates was measured using FDSS 7000EX kinetic plate reader with a filter set of Ex/Em=480/540 for 3 min at 1 sec intervals. Each test compound was measured at 15 concentrations and in triplicates.
# % is scaled to controls: 0 for no effect and ±100 for the full control effect.
# KiSS-1 receptor (Homo sapiens), sequence (Q969F8 whole entry, looked up): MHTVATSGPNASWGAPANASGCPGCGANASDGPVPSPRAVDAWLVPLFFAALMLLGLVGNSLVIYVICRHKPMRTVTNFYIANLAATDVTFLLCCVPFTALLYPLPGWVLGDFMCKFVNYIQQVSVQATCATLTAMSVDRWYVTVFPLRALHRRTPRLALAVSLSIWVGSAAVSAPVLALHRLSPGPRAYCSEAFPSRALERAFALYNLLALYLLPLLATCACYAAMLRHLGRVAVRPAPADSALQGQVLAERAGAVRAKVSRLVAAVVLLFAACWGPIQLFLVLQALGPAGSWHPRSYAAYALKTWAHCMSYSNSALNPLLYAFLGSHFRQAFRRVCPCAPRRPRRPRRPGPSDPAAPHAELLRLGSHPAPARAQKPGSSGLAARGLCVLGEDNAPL
row,SMILES,activation
1,O=C(OCCCCCOC(=O)c1ccccc1)c1ccccc1,0.469%
2,CC(=O)Oc1ccc(C2(c3ccc(OC(C)=O)cc3)C(=O)Nc3ccccc32)cc1,4.04% [at 35.3 µM]
3,Cc1cccc(CN2CCN(C(c3ccccc3)c3ccc(Cl)cc3)CC2)c1 (stereo not given),0.477% [at 35.3 µM]
4,Cn1nnc2c(C(N)=O)ncn2c1=O,-1.19% [at 35.3 µM]
5,CCCCN1CCCC[C@H]1C(=O)Nc1c(C)cccc1C,0.517% [at 35.3 µM]
6,CCN(CC)CCNc1ccc(CNC=O)c2sc3ccc(OC)cc3c(=O)c12,0.158%
7,S=C1NC=NC2N=CNC12 (stereo not given),2.29%
8,CCOC(=O)[C@H](CCc1ccccc1)N[C@@H](C)C(=O)N1CCC[C@H]1C(=O)O,-1.29% [at 35.3 µM]
9,C/C=C/C=C/CCCCCCCO,1.82%
10,Cc1ccc2c(c1)c1c3n2CCNC3CCC1 (stereo not given),0.565% [at 35.3 µM]
11,O=C(NCC1CN(c2ccc(N3CCOCC3=O)cc2)C(=O)O1)c1ccc(Cl)s1 (stereo not given),-0.868% [at 35.3 µM]
12,O[C@@H]1CO[C@H]2[C@@H]1OC[C@@H]2O,-0.0043% [at 35.3 µM]
13,COc1cc(OC)cc(OC)c1,-1.01% [at 35.3 µM]
14,Cc1ncc([N+](=O)[O-])n1CC(C)O (stereo not given),0.318% [at 35.3 µM]
15,O=C(c1ccco1)N1CCNCC1,-0.621% [at 35.3 µM]
16,CCCCCCCCCCCC,-0.957%
17,O=C1CCCCO1,-1.84%
18,Cc1cc2c(s1)Nc1ccccc1N=C2N1CCN(C)CC1,0.118% [at 35.3 µM]
19,CC(NC(CCc1ccccc1)C(=O)O)C(=O)N1C(=O)N(C)CC1C(=O)O (stereo not given),-0.644% [at 35.3 µM]
20,CC(C)Cc1nccs1,0.424%

row,SMILES,activation
1,CCc1ccc(O)c(OC)c1,-1.75%
2,CC(O)COC(C)(C)C (stereo not given),-0.119%
3,CCCCCCCCCCCCCCCCCCN(C)C,-0.316% [at 35.3 µM]
4,CC(C)C[C@H](NC(=O)OCC1c2ccccc2-c2ccccc21)C(=O)O,-1.04%
5,CCCCCCCCCCCCCc1ccccc1,0.32% [at 35.3 µM]
6,CCOC(=O)c1cnc2c(cnn2CC)c1NN=C(C)C,-1.07% [at 35.3 µM]
7,CCC(C)CCCC(C)(C)O (stereo not given),1.59%
8,CCCNC(C)C(=O)Nc1ccccc1C (stereo not given),-0.296% [at 35.3 µM]
9,COC(=O)C1=C(C)NC(C)=C(C(=O)OCCN2CCN(C(c3ccccc3)c3ccccc3)CC2)C1c1cccc([N+](=O)[O-])c1 (stereo not given),5.79% [at 35.3 µM]
10,C/C=C/C(=O)CC,-0.292% [at 15.8 µM]
11,CC1(C)Cc2cccc(N)c2O1,-0.27%
12,C[Si]1(C)O[Si](C)(C)O[Si](C)(C)O1,-0.192%
13,C=CCOc1c(Br)cc(Br)cc1Br,-1.22%
14,C=CCSCC1Nc2cc(Cl)c(S(N)(=O)=O)cc2S(=O)(=O)N1 (stereo not given),0.0989% [at 35.3 µM]
15,COc1ccc(C(=O)Nc2nc3ccccc3c(NCc3ccccc3)c2C#N)cc1,5.69%
16,COc1ccc(OC)c(OC)c1,0.0911%
17,O=C(O)C(=O)Cc1c[nH]c2ccccc12,1.33%
18,CCOC(=O)CC1(C)OCC(C)O1 (stereo not given),5.65%
19,CCCCCCCCCOC(C)=O,0.212%
20,CCC(C)N(C)C(=O)c1cc2ccccc2c(-c2ccccc2Cl)n1 (stereo not given),2.08% [at 35.3 µM]
